From PubChem BioAssay AID504411 (The Scripps Research Institute Molecular Screening Center, 2011)
Out of some 340,000 compounds screened, about 200 (0.059%) were called active. Cut-off read from the data, not from the text of the source: active = inhibition above about 34%; inactive = the rest. This excerpt belongs to a sample that is enriched for actives.

What follows are molecules tested against Diacylglycerol lipase-beta (Homo sapiens) (UniProt Q8NCG7) (assay: inhibition of human DAGLB hydrolase activity – biochemical, fluorescence, HTS, primary screen (AID 504411;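 note: 0% = enzyme with vehicle and 100% = wells lacking enzyme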)). Settings: HEK293T DAGLB membrane lysate, EnzChek fluorogenic substrate; at 5.17 µM; hits give high values.
Chain of Diacylglycerol lipase-beta (Homo sapiens) (Q8NCG7 whole entry, looked up): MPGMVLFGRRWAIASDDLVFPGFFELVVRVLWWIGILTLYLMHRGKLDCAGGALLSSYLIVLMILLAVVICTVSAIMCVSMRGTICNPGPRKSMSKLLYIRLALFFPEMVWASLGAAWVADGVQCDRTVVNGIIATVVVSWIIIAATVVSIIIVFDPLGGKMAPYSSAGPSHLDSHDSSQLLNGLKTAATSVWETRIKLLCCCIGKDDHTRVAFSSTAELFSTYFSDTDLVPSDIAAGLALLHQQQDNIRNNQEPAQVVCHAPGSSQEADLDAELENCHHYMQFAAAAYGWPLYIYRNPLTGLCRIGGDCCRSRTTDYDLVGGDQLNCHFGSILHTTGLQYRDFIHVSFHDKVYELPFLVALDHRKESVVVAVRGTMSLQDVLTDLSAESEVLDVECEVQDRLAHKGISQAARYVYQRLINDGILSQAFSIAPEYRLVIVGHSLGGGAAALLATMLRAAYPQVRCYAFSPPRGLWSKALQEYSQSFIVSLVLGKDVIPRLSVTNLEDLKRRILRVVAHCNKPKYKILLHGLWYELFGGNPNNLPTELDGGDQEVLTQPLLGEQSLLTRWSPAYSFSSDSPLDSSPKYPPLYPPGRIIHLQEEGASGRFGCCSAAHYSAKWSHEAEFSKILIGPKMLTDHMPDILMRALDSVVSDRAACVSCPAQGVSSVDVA

inhibition, active:
Cc1ccc(S(=O)(=O)/N=C2\C=C(NS(=O)(=O)c3ccc(C)cc3)C(=O)c3ccccc32)cc1 38.9%
Cc1ccc(/C=N/NC(=O)C(NC(=O)c2ccccc2)c2n[nH]c(=O)c3ccccc23)cc1 (centres undefined) 34.8%
Cc1oc2cc([N+](=O)[O-])c(O)c([N+](=O)[O-])c2c1C(=O)c1ccc(Br)cc1 44%
COc1ccc(Br)cc1/C=N/Nc1ccc(S(=O)(=O)Nc2ccccc2C(=O)O)cc1[N+](=O)[O-] 35.8%
COc1cccc(/C=N/Nc2ccc(S(=O)(=O)Nc3ccccc3C(=O)O)cc2[N+](=O)[O-])c1O 39.5%
O=C(Oc1cccc(N2C(=O)C3C4c5ccccc5C(c5ccccc54)C3C2=O)c1)c1ccco1 (centres undefined) 34.9%

inhibition, inactive:
CCOc1nnc(C)c2c(C)n(-c3cccc(Cl)c3)nc12 -5.36%
CCOC(=O)C1CCN(C(=O)Nc2ccc(C)c(Cl)c2)CC1 0.52%
CCCNC(=O)CN(Cc1ccccc1F)S(=O)(=O)c1ccc(C)cc1 1.71%
COc1ccc(S(=O)(=O)/N=C2\C=C(NS(=O)(=O)c3ccccc3)C(=O)c3ccccc32)cc1 19.7%
COc1cc(NC(=O)CCS(=O)(=O)c2ccc3c(c2)oc(=O)n3C)cc(OC)c1 -2.39%
O=C(NC1CCCC1)C1CC(=O)N(c2ccc(F)cc2)C1 (centres undefined) 2.14%
COC(=O)c1cccc(NS(C)(=O)=O)c1 -0.97%
O=C(NCCCN1CCOCC1)c1cnn2c(-c3ccccc3)cc(-c3ccccc3)nc12 1.48%
Cc1ccc(Cl)c(NC(=O)CN(C)CC(=O)Nc2ccc(F)c(F)c2F)c1Cl 2.92%
CCc1c(C)sc(NC(=O)c2cccs2)c1C(N)=O -1.07%
CCOc1ccc(S(=O)(=O)NCCC(=O)NCC(C)(C)N2CCOCC2)cc1 1.14%
CC(C)c1ccc2c(c1)c(SC(C)(C)C)c(CC(C)(C)C(=O)O)n2Cc1ccc(Cl)cc1 1.23%
CCCN1C(=O)C(NS(=O)(=O)c2ccc(N)cc2)(C(F)(F)F)C(C(=O)OC)=C1C (centres undefined) 0.93%
COc1cccc(NC(=S)NC(=O)c2c(Cl)c(C)nn2C)c1 -24.9%
Cc1ccc(CC(=O)N(C)CC(=O)N(CC(C)C)c2c(N)n(CC(C)C)c(=O)[nH]c2=O)cc1C 1.88%
CC(NC(=O)c1ccccc1SCC(=O)N1CCCC1)c1ccccc1 (centres undefined) 0.41%
COc1ccc(N(CC(=O)N2CCOCC2)S(=O)(=O)c2ccccc2)cc1Cl -0.45%
O=C1C(=O)N(CCN2CCOCC2)C(c2ccccn2)/C1=C(/O)c1ccc(Cl)cc1 (centres undefined) 1.82%
COc1cccc(NC(=O)CN(C)CC(=O)c2c(N)n(Cc3ccccc3)c(=O)n(C)c2=O)c1 0.04%
CSC1=N/C(=C\C=C\c2cccs2)C(=O)S1 6.62%
CCOC(=O)c1cnc2ccc(F)cc2c1Nc1ccc2c(c1)OCCO2 -13.6%
CC1CCN(S(=O)(=O)c2ccc3ncn(CC(=O)N(C)C4CCCCC4)c(=O)c3c2)CC1 -3.62%
CC(=O)Nc1ccc(C(=O)Nc2cccc(S(=O)(=O)NC3=NCCC3)c2)cc1 -2.22%
C/C(=N\OCC(=O)Nc1ccc(Br)cc1)c1cccs1 -7.81%
Cc1ccccc1OCCC(=O)Nc1c(C)n(C)n(-c2ccccc2)c1=O -2.86%
Cc1oc2cc3oc(=O)ccc3cc2c1C -1.48%
CN1CCC(N(C)C(=O)c2ccc(Cl)c(S(=O)(=O)Nc3ccc(Cl)cc3)c2)CC1 -0.08%
CCOC(=O)c1sc(/N=C/Nc2nc(C)c(C(=O)OCC)s2)nc1C -0.89%
NC(N)=Nc1nc2ccc(Br)cc2c(=O)[nH]1 -0.46%
COc1ccc(CN2CCN(Cc3cn(C)nc3-c3ccccc3)CC2CCO)c(C)c1C (centres undefined) -4.22%
COc1ccc(CNC(=O)c2ccc3oc(C(C)C)nc3c2)cc1 -2.02%
Cc1ccccc1C(=O)N1CCC(C(=O)Nc2ccc(S(=O)(=O)N(C)C(C)C)cc2)CC1 -0.44%
COc1ccccc1NS(=O)(=O)N(C)C -1.14%
COc1ccccc1C1CCN(C(=S)Nc2ccc(Br)cc2)CC1 23.2%
Cc1ccccc1C(=O)N1CCC(C(=O)Oc2ccc(C#N)cc2)CC1 -0.99%
CCOc1ccc(C(O)Cn2c(=N)n(CCN3CCCCC3)c3ccccc32)cc1 (centres undefined) -2.39%
O=c1oc2ccc(C#CC3(O)CCCCC3)cc2cc1-n1cc(-c2ccsc2)nn1 0.49%
O=C(O)c1ccccc1-c1ccccc1C(=O)Nc1ccccc1Br 0.09%
CCC(Oc1ccccc1C)C(=O)Nc1ccc(S(=O)(=O)Nc2cc(C)on2)cc1 (centres undefined) 2.56%
CCOc1ccc(-n2cnc3c(=O)[nH]c(N)nc32)cc1 0.5%
CN(C)c1ccc(NC(=O)CN2C3CCCC2CC(NC(=O)c2ccccc2)C3)cc1 (centres undefined) 0.94%
N#CC(Cc1cc2ccccc2n1S(=O)(=O)c1ccccc1)OCc1ccccc1 (centres undefined) -8.05%
CC(=O)N1CCc2ccc(N)cc21 -0.55%
CCn1c(SCC(=O)N2CCCC2=O)nc2ccccc21 -0.5%
Cc1ccc(/C=N/NC(=O)COc2ccccc2-c2ccccc2)cc1 -8.44%
O=C(O)CC(c1ccccc1F)N1Cc2ccccc2C1=O (centres undefined) 1.06%
Cc1sc(NC(=O)C2C3CCC(O3)C2C(=O)O)c(C(=O)OC(C)C)c1-c1ccc(Cl)cc1 (centres undefined) 6.11%
O=c1oc(-c2ccccc2NS(=O)(=O)c2ccc(Cl)cc2)nc2ccccc12 6.09%
COc1ccc(/C=N/OCc2ccccc2C#N)c(OC)c1 -2.91%
O=C1C=C(NCCNc2c(F)c(F)c(CO)c(F)c2F)CCC1 0.21%
Cc1c(CCO)c(=O)[nH]n1C(=O)c1c(F)cccc1F -0.98%
OC(c1ccccc1)c1nccn1Cc1ccccc1 (centres undefined) 0.02%
CCOC(=O)c1nn(-c2ccccc2F)c2nc(Nc3ccccc3)cc(=O)n12 0.18%
CCOC(=O)C1=C(C)OC(N)=C(C#N)C1c1cncc(-c2ccc(F)cc2)c1 (centres undefined) -3.22%
CN(C(=O)CN1C(=O)CCSc2ccc(S(=O)(=O)N3CCCC3)cc21)c1ccccc1 3.08%
CC(CC(=O)N1CCN(c2ccccc2)CC1)S(=O)(=O)c1ccc2c(c1)NC(=O)CS2 (centres undefined) 1.53%
CC(OC(=O)c1cc2ccccc2o1)C(=O)Nc1ccc(N2CCOCC2)cc1 (centres undefined) -1.16%
COc1cc(CCC(=O)N2CCN(c3ccccc3Cl)CC2)cc(OC)c1OC -2.89%
COc1ccc(CCNC(=O)c2ccc(NC(=O)CC3SC(N4CCCCC4)=NC3=O)cc2)cc1OC (centres undefined) 2.1%
C=CCC(NCCCO)c1cccc(OC)c1OC (centres undefined) -0.64%
CC1(C)OC(=O)C(=CNC(CO)C(=O)O)C(=O)O1 (centres undefined) -0.76%
COc1ccc(OC)c(NC(=O)CN(C)CCOc2ccc(Br)cc2)c1 -4.02%
Cc1ccc2cccc(O)c2[n+]1[O-] 1.39%
C=CCNC(=S)N1CCN(CCN=Cc2c(C)[nH]n(-c3ccc([N+](=O)[O-])cc3)c2=O)CC1 1.77%
O=C(Nc1c2c(nn1-c1cccc(Cl)c1)CS(=O)(=O)C2)c1cccs1 -3.19%
CCOC(=O)CN(C(=O)COc1nc(-c2ccccc2)cc(C)c1C#N)c1ccc(F)cc1 -4.62%
Cc1oc2cc(Br)c(O)c(Br)c2c1C(=O)c1ccccc1 -1.78%
CCC1C=C(c2ccccc2)C=CN=C1N(CC)CC (centres undefined) -3.08%
CCN1CCN(CC(=O)c2cc(OC)c(OC)c(OC)c2)CC1 -1.97%
COc1ccc(C(=O)CN2C(=O)NC3(CCc4ccccc43)C2=O)c(OC)c1 (centres undefined) -2.52%
CC(=O)c1ccc(S(=O)(=O)N2CCC(Oc3ccc(-n4cnnn4)cc3)CC2)cc1 -1.2%
O=C(Nc1nnc(CCN2CCCCC2)s1)c1cccc(Cl)c1 0.09%
Cc1cccc(Nc2nc3c(S(=O)(=O)c4ccccc4)nnn3c3ccccc23)c1C 0.26%
Cc1ccccc1C(=O)NNC(=O)CN1C(=O)c2ccccc2C1=O 0.77%
COc1cccc(N(C(=O)CNC(=O)c2ccco2)C(C(=O)NC2CCCCC2)c2cccnc2)c1 (centres undefined) -2.11%
COc1cc(/C=C/C(=O)N2CCc3ccccc3C2)cc(OC)c1OC -1.38%
CC1Cc2ccccc2N1C(=O)c1cc2sccc2n1Cc1ccccc1 (centres undefined) -8.28%
CCN(CC(=O)NCCCN1CCOCC1)S(=O)(=O)c1cc(Cl)ccc1Cl 3.54%
COCc1cc(C)n(CC(=O)NCC2CCCO2)c(=O)c1C#N (centres undefined) 0.87%
CCOCCCNC(=O)c1cc2c(=O)n3ccccc3nc2s1 1.17%
NC(N)=NCCCc1cn(CC(=O)N2CCNCC2)nn1 -3.67%
CCCCOc1ccc(NC(=O)[C@@H]2CCCN2C(=O)C2CCN(S(=O)(=O)c3ccc(C)cc3)CC2)cc1 -4.14%
O=C(Cc1ccc(Cl)cc1)NCc1nc(-c2ccccc2)no1 -5.92%
